# Measurements: the supplement of paper PMC6555819
# Tests used:
# Test in all cases: PBM binding z-score (relative to random genomic background probes); higher = stronger binding; sequences stand for … in GC…GCGATTGACAGCGTAGAATGAAGG
# [1] = test system: RARb homodimer (NR concentration 270 nM)
# Outline: (§1)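 Antibodies against each partner of ligand-free nuclear receptor dimers (one per run) detected binding on custom Agilent 4×180K protein-binding microarrays after 1 h incubation. The double-stranded probes had 34-nt variable regions carrying direct-repeat seeds, single-nucleotide variants, half-site ablations and random human genomic background sequences. Binding z-scores, from regression-normalized fluorescence, use the random background probes as reference.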
# [2] = test system: RARg:RXRa (NR concentration 270 nM, RXRa partner concentration 90 nM)
# Outline: as §1
# [3] = test system: RARg homodimer (NR concentration 270 nM)
# Outline: as §1
# [4] = test system: RXRa DBDmut IVT, anti-RXR (DBD mutation: RXRa K156A/R161A, NR concentration 90 nM)
# Outline: as §1
# [5] = test system: RXRa homodimer (NR concentration 180 nM)
# Outline: as §1
# [6] = test system: THRa:RXRa (NR concentration 90 nM, RXRa partner concentration 90 nM)
# Outline: as §1
# [7] = test system: THRa homodimer (NR concentration 90 nM)
# Outline: as §1
# [8] = test system: VDR homodimer (NR concentration 270 nM)
# Outline: as §1
Sequence,PBM binding z-score [1],PBM binding z-score [2],PBM binding z-score [3],PBM binding z-score [4],PBM binding z-score [5],PBM binding z-score [6],PBM binding z-score [7],PBM binding z-score [8]
ATCTCTAGGTAACCAGGTTCAGTGAATGCCGAAC,0.891,0.484,0.267,0.664,0.776,1.33,0.822,2.53
TCTGCTAGGACAACGATGGTCAGCTAATCTGCTA,-0.669,-0.181,0.34,0.112,-0.495,0.316,-0.704,-0.943
GCGACTGGGGCATCCGCAGGTTACCATAACTTAA,0.945,1.31,0.446,0.00577,0.41,1.21,-0.198,-0.454
ACACCAAGGTGATCGTGAGGTCGTTGATACTAAC,1.69,2.28,0.878,1.13,1.64,3.42,2.39,2.69
TTACCAAGGTGAAAGGTCGTTAATGCACGCCTTG,2.23,3.93,2.08,0.25,5.05,3.23,0.834,0.976
GCTAGTTGGTCAGTAAAACGTCACACACCGGTCG,0.309,-0.139,0.216,-0.207,-0.264,-0.444,-0.619,-0.255
GTACCAAGGTGAATAGGTCGTTGAGGAGTAGGCG,1.97,2.83,1.46,-0.482,1.63,1.76,0.714,0.676
TCTATTAGTTGGAGGGCAACCGACGAGTCCGTTT,1.31,0.442,0.781,1.47,0.834,0.528,0.592,1.86
GTACCGAGGTGAATAGGTCGTTGATGAGTAGGCG,1.73,2.95,1.64,-0.0161,2.11,2.15,0.482,0.202
TCTTGTAGATCAGCAGGTTAGGAAAGCTGGCCAA,0.063,-0.177,-0.406,0.591,0.165,0.0538,-0.496,-0.206
CCATACGGGTCAAGGTTATAGCACGGGTGGTACG,3.43,4.7,4.33,0.452,4.65,2.85,0.691,1.15
ATCTCTAGGTAACAAGTTCTGTGAAAGAGAGGAC,0.522,0.565,0.579,0.302,0.105,1.12,0.878,0.424
CCTATTAGTTGACAATAAGGGCAACCGAAGCTCG,1.52,1.04,0.963,0.782,0.644,1.8,0.906,0.927
CGAACTAGGACAAGGACAGTGAATCTCCGCACGC,0.532,0.083,0.606,0.343,0.0441,1.8,1.32,0.0217
TCGAGTAGGTTAGTCGCGGCATTCAGCCAACATA,-0.376,-0.336,-0.495,-0.209,-0.0361,-0.287,-1.14,-0.682
CATACAGGGTCAGCTAGGCCAAAGTAGGGACGGC,3.27,4.71,5.14,1.49,4.24,3.16,0.87,2.11
GGTATTAGTTGAAAGGGCAACCGAATGATTCTCG,2.53,1.76,1.81,0.965,1.5,1.08,0.579,1.23
TCTCGGAGGACCCGAAGGTCAGAGCTTTCCAGAG,2.83,2.16,1.76,-0.207,1.82,1.62,-0.184,-0.145
CCGACTGGGGCACAGGTTACCATACTCAGTACGA,1.07,1.02,0.906,-0.122,0.761,0.272,-0.26,-0.0992
TCGAGCAGGTTAGTCGGGGCATTCAGCCAACATA,0.497,-0.142,-0.25,-0.118,-0.199,1.21,-0.236,0.432
GCGACTGGGGCATCAGCAGGTTACCACAACTTAA,1.08,0.941,0.32,-0.0403,0.38,0.805,-0.203,-0.222
GCATATAGGTAATACAAGGTGAACGTCCGATTGT,0.986,0.615,0.716,0.418,0.745,4.18,1.38,0.386
CCTAGTTGGTCAGGAGGTCGCACACCGGATATGA,2.18,2.4,1.98,-0.149,1.86,1.66,0.99,1.59
CCTTACGGGTCAAGGTTCTAGCACGGGTGGTACG,3.2,4.78,4.47,0.551,4.96,2.39,0.0737,1.51
CCTACTGGGCCATCAGGTCATTGGTATCAACGTT,2.99,1.93,1.66,0.149,0.958,3.33,3.05,1.64
AGATCGAGGGCAATGAGTTGATAGCACGGGTGGC,1.18,0.862,1.38,1.73,0.854,0.856,0.0154,2.44
GGAAGGAGGGCATTCGAGTTGATAGCATGGCGAT,1.15,0.897,1.34,1.47,0.679,2.83,0.445,2.01
CGTTAAAGTTCAAGGTAACGTAACAGAAAGCAGC,3.54,4.91,5.74,4.35,3.98,2.78,1.23,3.34
